MITF act = activators of MITF-driven TRPM1 promoter activity in SK-MEL-5 cells | SK-MEL-5 TRPM1-promoter luciferase, 24 h; % of positive control, neutral wells = 0 | activation, % at 12.5 µM | hit rate 0.75% among 300,000 | AID 588334;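 active means mean activation of at least 80% with every replicate also reaching 80%; inconclusive means mean reaches 80% but some replicate falls short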;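 further: 0% = neutral control wells and 100% = parthenolide positive control wells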
Wnt act = Wnt/beta-catenin pathway activation. AID 743398. activation, % at 9.35 µM. hit rate 1.2% among 300,000. Wnt/beta-catenin reporter cell assay, activator, plate reader; in the data active means activation above about 30%, passing the limit was not always enough; inconclusive means no clear call, values can overlap the other calls;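 further: 0% = neutral control wells and 100% = positive control wells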
HSF1 activator = increases HSF-1 driven luciferase reporter signal; NIH3T3-HGL HSF-1 luciferase reporter, MG132, 8 h; 100% = twice DMSO control signal; activation, % at 9 µM; hit rate 1.7% among 300,000; AID 504408;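 active means mean replicate activation of at least 50% with a set share of replicates each reaching 50%; inconclusive means only one of those two conditions met; inactive means mean below 50% and too few replicates reaching it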;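 further: 0% = median of the neutral control wells and 100% = twice that signal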
HSF1 inh = HSF1 inhibition. activity change, negative = inhibition, % at 7.5 µM (by protocol). hit rate 0.77% among 300,000. NIH3T3-HGL HSE-luciferase, MG132-induced, luminescence 8 h; stronger effect = lower value;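 active means more than half of replicate wells show activity change below -50%, luminescence cut by over half; inconclusive means some wells, but at most half, below -50%; inactive means no replicate well below -50%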;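 further: luciferase reports HSF-1 transcriptional activity via heat shock element; 0% = median of DMSO wells and -100% = zero luminescence signal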
esBAF inh = blocks esBAF chromatin remodeling in mouse ES cells; Bmi1-luciferase knock-in reporter, 24 h; 100% = twice the neutral-well signal; reporter increase, % at 12.5 µM; hit rate 2% among 350,000; AID 602393; in the data active means activation above about 40%; inconclusive means no clear call, values can overlap the other calls;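 further: 0% = median of the plate's neutral control wells and 100% = double that signal; a rise in the Bmi1 reporter signal indicates esBAF inhibition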
* = called active by the depositor; u = inconclusive; x = no result given. Compounds with a hit are over-represented: about 3.9% of the library has one in this group of screens.

SMILES | MITF act | Wnt act | HSF1 activator | HSF1 inh | esBAF inh
Cc1ccc(C(=O)/C=C/c2ccccc2[N+](=O)[O-])cc1 | 43.6 | 49.6* | 135.2* | 90.9 | x
COc1ccccc1Nc1ncc(-c2cccs2)s1 | 72.2 | x | 7.8 | 1.7 | 53.7*
CN1C(=O)c2cc(NS(=O)(=O)c3ccccc3Cl)ccc2OC[C@H]2O[C@H](CC(=O)O)CC[C@H]21 | x | x | x | x | -3.6
C[C@@H]1CN([C@@H](C)CO)C(=O)c2cccc(NS(C)(=O)=O)c2O[C@@H]1CN(C)C | x | x | x | x | -2.9
CC(=O)Nc1ccc2c(c1)C(=O)N(C)[C@H]1CC[C@@H](CC(=O)NCCCN3CCOCC3)O[C@H]1CO2 | x | x | x | x | -4.2
CC(C)NC(=O)CN(C(=O)CCC(=O)Nc1nccs1)c1ccc2c(c1)OCO2 | 5.9 | 1.1 | 65.7* | 21.5 | x
COc1ccc(NC(=O)Nc2ccc3c(c2)C(=O)N([C@H](C)CO)C[C@H](C)[C@H](CN(C)C(=O)C2CCCCC2)OCCCC[C@@H](C)O3)cc1 | x | x | x | x | -2.0
O=C(Nc1nncs1)c1ccc(N2C(=O)C3C4C=CC(C4)C3C2=O)cc1 (configuration not stated) | 9.6 | x | 8.3 | -7.0 | x
COc1ccc(/C=N/NC(=O)c2cccc(Br)c2)cc1CSc1ccccn1 | 2.2 | x | 24.0 | 1.0 | x
O=[N+]([O-])c1ccc(NN=Cc2ccccc2)nc1 | 147.9* | 49.5* | x | x | x
COc1cccc(NC(=O)N2CCCC2C(=O)NCC(C)C)c1 (configuration not stated) | -3.5 | -2.0 | -12.4 | -7.8 | 6.3
Cc1ccc(-c2csc(NC(=O)c3cccc([N+](=O)[O-])c3)n2)cc1 | 21.1 | 0.0 | 63.8* | 20.4 | -1.4
C[C@@H]1CN([C@H](C)CO)S(=O)(=O)c2ccc(Br)cc2O[C@H]1CN(C)CC1CCCC1 | x | x | x | x | -4.6
COC(=O)c1sccc1NC(=O)c1ccc(C)o1 | -2.0 | -0.8 | -2.6 | -2.6 | 5.2
CCCC(=O)Nc1ccc(Oc2ccc(NC(=O)CCC)cc2)cc1 | -2.0 | -5.2 | -15.1 | -2.9 | -3.2
O=C(Nc1ccccc1Cl)c1ccc2c(=O)n3c(nc2c1)CCC3 | 71.4 | 50.7* | x | x | 15.7
COc1ccccc1-c1ccc([C@@H]2[C@@H](CO)N(C(=O)CN(C)C)[C@H]2C#N)cc1 | x | x | x | x | 0.9
COC(=O)N/N=C/c1ccc(-c2cccc(Cl)c2)o1 | 13.9 | 11.0 | 21.9 | 5.9 | x
S=C1Nc2ccccc2CS1 | x | -6.5 | x | x | x
COc1ccc(-c2cn3cc(C)ccc3n2)cc1OC | 9.2 | x | 95.6* | 71.1 | -50.6
O=C1CC(c2ccccc2)CC(O)=C1C=Nc1cccc(Cl)c1 (configuration not stated) | -2.1 | 3.3 | 120.4* | 78.8 | x
O=C(NC1CCCC1)c1cc(-c2ccc(Cl)cc2)on1 | 132.1* | 30.3* | 33.4 | 28.7 | 43.8*
O=C(Nc1ccc(F)cc1)c1nc(S(=O)(=O)Cc2ccccc2)ncc1Cl | -62.5 | -7.5 | -88.8 | -84.7* | -6.8
CCC(C)Nc1nc(Cl)nc(N(C#N)CN2C(=O)c3ccccc3S2(=O)=O)n1 (configuration not stated) | -67.1 | x | 75.6* | 54.2 | x
Nc1nn(-c2ccccc2)c(N)c1N=Nc1ccc2c(c1)OCO2 | 20.0 | 26.7 | -40.9 | -36.3 | x
SMILES | MITF act | Wnt act | HSF1 activator | HSF1 inh | esBAF inh
C[C@@H]1CN([C@H](C)CO)C(=O)c2cc(-c3ccccc3)cnc2O[C@@H]1CN(C)C(=O)c1ccccn1 | x | x | x | x | -3.6
Cc1cccc(NC(=O)CCCc2ccccc2)c1 | x | 17.4 | 18.3 | 2.3 | 63.3*
CCCC#Cc1ccc2c(c1)O[C@H](CN(C)C(C)=O)[C@@H](C)CN([C@@H](C)CO)S2(=O)=O | x | x | x | x | 0.6
N/C(=N\OC(=O)c1ccc(Cl)cc1Cl)c1cccnc1 | 23.7 | 32.0* | 47.7 | 19.1 | 5.4
Cc1cccc(-n2ncc3c(NCc4ccccc4)ncnc32)c1 | 18.8 | 11.4 | 9.7 | 8.3 | 22.4
O=C(O)CSc1c(-c2ccccc2)[nH]c2ccccc12 | -15.6 | 4.7 | 70.1* | 34.1 | x
CCCNC(=O)Nc1ccc2c(c1)C(=O)N(C)C[C@H](OC)[C@H](C)CN(C(=O)c1ccccc1F)[C@@H](C)CO2 | x | x | x | x | -6.0

Screening results deposited in PubChem by Broad Institute.
